PubChem BioAssay AID1948 (National Center for Advancing Translational Sciences (NCATS), 2009)
Hit rate of the full screen: of about 110,000 compounds, about 20 (0.02%) were called active. Another 2% or so got no clear call; they are omitted. The sample holds actives, similar compounds and a random draw of the others, so the mix is not that of the screen. The call rests on the fitted dose curve; in most records, active means well fitted activation curve with a large enough effect; inconclusive means small, poorly fitted or top-dose-only effect; inactive means no such curve, though single readings can be large or run the other way.

Assay: qHTS Assay for Compounds that Induce Erasure of Genomic Imprints;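 further: 0% = negative control wells on the plate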
Conditions: mouse ES Peg3-LacZ reporter, beta-gal luminescence, 40 h; series mostly up to 10.9 µM; activity change, positive = activation: at the top concentration
From the text: qHTS Assay for Compounds that Induce Erasure of Genomic Imprints NIH Chemical Genomics Center [NCGC] NIH Molecular Libraries Screening Centers Network [MLSCN] Assay Submitter (PI): JEFFRIES, SEAN, NCGC, University of Cambridge NCGC Peg3 Imprinting Assay Overview Genomic imprinting is the epigenetic process whereby genes are expressed in a parent of origin fashion. […] Unlike some forms of epigenetic silencing that can be overcome by overexpression of transcription factors, genomic imprinting stably represses the expression of one allele despite potentially high levels of expression from the other allele. […] During mouse embryonic day 11.5 imprints are erased in PGCs so that sex specific imprints can be reestablished during gametogenesis. Embryonic germ (EG) cells can be derived from developing PGCs at embryonic day 11.5 and these cells often lack genomic imprints. […] Embryonic stem (ES) cells are a cell type similar to EG cells in phenotype and transcriptional profile, yet ES cells maintain genomic imprints. This similarity between ES and EG cells prompted us to use ES cells to look for factors which could induce imprint erasure. To investigate the stability of genomic imprinting, ES cells were derived from mice with an insertion of a LacZ-Neomycin reporter construct in the Peg3 locus. Peg3 is an imprinted locus where gene expression is restricted to the paternal allele. […] Using LacZ expression we are able to monitor the state of the Peg3 imprint. In order to dissect the mechanisms involved in imprint erasure using a forward chemical genetics approach we developed a cell based phenotype assay using an endogenous silence imprinted locus. This assay utilizes maternally inherited Peg3LacZ-Neo ES cells by monitoring the LacZ expression from the normally silent Peg3 allele. To facilitate screening, high-density feeder-free ES cell culture has been optimized so that ES cells can be grown in 1536 for over four days without feeding or washes. The assay uses a luminescence based read out for LacZ activity and is a homogenous assay optimal for HTS.
NCGC Peg3 Imprinting Assay Protocol Summary ES cell lines were derived from blastocysts taken from Peg3LacZ-Neo x129 matings. Lines were sexed and genotyped for the Peg3LacZ-Neo allele. Female cells carrying the reporter allele were used in this study. Cells were derived on a layer of mouse embryonic fibroblasts and passaged multiple times before switching to feeder free culture. Cells were maintained feeder free on gelatin coated dishes in DMEM/F12 media supplemented with 15% FBS, 2mM L-glutamine, 100 units/ml penicillin, 100ug/ml streptomycin, 0.1mM MEM nonessential amino acids, 1mM sodium pyruvate, 0.1% sodium bicarbonate, 0.1mM 2-Mercaptoethanol, and 400 units/ml leukemia inhibitory factor (LIF) at 37C with 5% CO2. The assay was performed in 1536-well format. A single luminescence read was taken at the end of the assay and the data was normalized by plate to internal negative controls. Maximum efficacy and AC50 values were calculated from dose-response data using the standard Hill equation. 1536 well plates were filled with 0.5ul of 0.1% gelatin per well, spun down and incubated for at least 30 min at 37C. The ES cells were then trypsini Peg3 1536-well assay protocol: (1)Plate 0.5ul/well 0.1% gelatin in white tissue culture treated 1536-well plates, spin and incubate at 37C for at least 30 min. (2)Add 5ul/well (300 cells) of ES cell suspension from freshly trypsinized cells and incubate at 37C, 5% CO2 for 40 hours. (3)Add 5ul/well of freshly prepared BetaGlo solution and incubate at room temperature for 5 minutes. (4)Read luminescence on the ViewLux plate reader. Keywords Genomic Imprinting, Germ Cells, Embryonic Stem Cell, DNA Methylation, Peg3, qHTS, NIH roadmap, NCGC

Activity change, positive = activation, inactive:
Cc1c(Cl)cccc1NC(=O)CCS(=O)(=O)c1ccc2c(c1)oc(=O)n2C -2.77%, O=C1CC(c2ccc(F)cc2F)c2cc3c(cc2N1)OCO3 (centres undefined) -10.5%, Cc1ccccc1C(=O)Nc1sc2c(c1C(=O)N1CCC(C)CC1)CCCC2 -10.6%, CCCOc1ccc(NC(=O)CC2C(=O)N(c3ccccc3)C(=O)N2Cc2ccco2)cc1 (centres undefined) 14.7%, CCc1nn(CC(=O)Nc2cccc(C)c2C)c(=O)c2cc3sccc3n12 6.85%, CCSc1nnc2c(n1)OC(c1ccc(OCC(=O)O)cc1)Nc1ccccc1-2 (centres undefined) -3.64%, CCCCN(C)c1nnc(NC(=O)Nc2ccc(Br)c(C)c2)s1 -3.91%, Cc1ccccc1CNC(=O)CCc1cn(Cc2ccccc2C)c2ccccc12 -11.9%, CC1CCCCN1S(=O)(=O)c1ccc(F)c(C(=O)Nc2ccccc2C(F)(F)F)c1 (centres undefined) 15.3%, COc1cc(OC)c(NC(=O)c2nc(-c3ccncc3)no2)cc1Cl 1.79%, COC(=O)c1ccccc1NC(=O)c1ccc2c(=O)n3c(nc2c1)CCCCC3 -6.07%, COc1ccc(CN2C(=O)C(NC(=O)c3cccc(C)c3)(C(F)(F)F)N=C2c2ccccc2)cc1 (centres undefined) 9.97%, Cc1c(-c2nsc(NC(=O)c3cccc(Cl)c3)n2)nnn1-c1ccccc1C(F)(F)F 11.8%, COc1ccc(N(CC(=O)NCCc2ccc(Cl)cc2)S(=O)(=O)c2c(C)nn(C)c2C)cc1 15.7%, COc1ccc(Cl)cc1NC(=O)CSc1nc(-c2cccs2)cc(C(F)(F)F)n1 -13%, Cc1ccc(C)c(N2CCN(C(=O)Cn3ncc4c(=O)oc5ccc(C)cc5c43)CC2)c1 -13.6%, CCOCCCn1c(SCC(=O)Nc2ccc(CC)cc2)nc2ccccc2c1=O -2.25%, CCc1ccc(S(=O)(=O)Nc2cc3c(C(=O)OCc4ccccc4)c(C)oc3c3ccccc23)cc1 -22.6%, COc1cccc(Cn2c(CNS(=O)(=O)c3ccc(Cl)s3)nc3cccnc32)c1 5.91%, CCCn1c(NCc2ccccc2F)nc2ccccc21 -8.61%, CCCC(=O)Nc1ccc(NC(=O)c2sc3ccccc3c2Cl)cc1 -17.3%, CC(=O)Nc1cccc(NC(=O)CSc2nccn2Cc2ccc3c(c2)OCO3)c1 -8.32%, COC(=O)CN1C(=O)CSc2ccc(S(=O)(=O)Nc3cc(C)ccc3C)cc21 2.15%, Cc1ccccc1NC(=O)Cn1c(=O)n(CCCCC(=O)NCc2ccccc2Cl)c(=O)c2ccccc21 -1.68%, O=C(Nc1ccc2nc(SCCOc3ccccc3)sc2c1)c1ccco1 -16.3%, Cc1cccc(C(C)C)c1NC(=O)C(NS(=O)(=O)c1cccc2nsnc12)c1ccccc1 (centres undefined) -5.37%, Cc1ccc(CN(C(=O)c2ccccc2[N+](=O)[O-])c2ccccn2)cc1 -12.4%, O=c1c(=O)n(Cc2c(F)cccc2Cl)ccn1Cc1ccccc1 -15.9%, Cc1cccc(CSc2nc3ccncc3n2Cc2ccc(C(=O)O)cc2)c1 -11.1%, CCOc1ccc(N(CC)S(=O)(=O)N2CCCC(C(=O)Nc3ccc(C(C)=O)cc3)C2)cc1 (centres undefined) -20.5%, CCOc1ccc(CNC(=O)c2ccc(CS(=O)c3ccccc3)o2)cc1 (centres undefined) -14.1%, Cc1cccc(C(=O)N2c3nc(-c4ccco4)nn3C3(CCCCC3)[C@@H]3CCCC[C@@H]32)c1 -2.39%, Cc1ccc(F)cc1NC(=O)CCSc1nc(-c2ccco2)cc(C(F)(F)F)n1 5.17%, CC(=O)c1c(C)n(S(=O)(=O)c2ccc(Cl)cc2)c2ccc(NS(=O)(=O)c3ccc(Cl)cc3)cc12 -15.8%, COc1ccc(CNc2nc(-c3ccc(Cl)cc3)nn2S(=O)(=O)c2ccc(C)cc2)cc1 -11.7%, CC(=O)[C@H](C(c1ccccc1)N1CCOCC1)N1CCOCC1 (some centres undefined) -10.7%, COc1ccccc1Nc1cc(C(=O)NCCCN(C)C2CCCCC2)c2ccccc2n1 21%, CCSc1nnc(NC(=O)c2cc(=O)c3cc(C)c(C)cc3o2)s1 -10.3%, O=C(c1cccs1)c1cn(CCOc2ccc(Cl)cc2)c2ccccc12 -14.8%, Cc1c(NC(=O)C(C)(C)C)cccc1-c1nc2ccccc2s1 -11.3%, COc1ccc(CNc2nc(-c3ccc(Cl)cc3)nn2C(=O)c2ccccc2)cc1 -3.8%, CCN(CC)CCNC(=O)Cn1ncc2c3ccccc3n(Cc3ccccc3C)c2c1=O -5.94%, CCOc1cc(C2C(C(=O)OC)=C(C)NC3=C2C(=O)c2ccccc23)ccc1O (centres undefined) -3.7%, Cc1ccn2c(Nc3ccc4c(c3)OCCO4)c(-c3ccc(C)s3)nc2c1 -21.3%, CCOc1ccc(C2C(=O)N(C3CCCCC3)CC(=O)N2CCC2=CCCCC2)cc1OC (centres undefined) 6.2%, Cc1ccc(C(=O)COC(=O)C(Cc2c[nH]c3ccccc23)NC(=O)c2ccc(Br)cc2)cc1 (centres undefined) -23.6%, Cc1cc(NS(=O)(=O)c2ccc(NC(=O)c3ccccc3C)cc2)nc(C)n1 20.1%, Cc1csc2nc(COC(=O)c3ccc(NC(=O)COc4ccccc4F)cc3)cc(=O)n12 -15.4%, Cc1ccc(CCNC(=O)c2nnc(Cc3cccc(F)c3)o2)cc1 -10%, COc1cccc(CNCCSc2nnnn2C)c1OCc1ccccc1Cl -19.5%, Cc1cc2c(cc1C)C(c1cccc(OC(C)C)c1)CC(=O)N2 (centres undefined) -14.4%, CCSc1ncc(Cl)c(C(=O)Nc2c(C(=O)c3ccccc3)oc3ccccc23)n1 -6.33%, CSc1nc(=O)c2c(n1C)NC(=O)CC2c1ccccc1OC(C)C (centres undefined) -5.06%, Cc1nnc(C)n1-c1ccc(C(=O)Nc2cccc(Br)c2)cc1 -11.1%, Cc1nn(-c2ccc(F)cc2)c(-n2cccc2)c1C(=O)N1CCN(c2ccccc2)CC1 -3.32%, CN(C)S(=O)(=O)c1ccc(C(=O)N(Cc2cccnc2)c2nc3c(F)cc(F)cc3s2)cc1 -7.79%, CCCCCn1c(CCCNC(=O)c2ccccc2OC)nc2ccccc21 -12.7%, CCc1cc2c(cc3c(=O)n(CC(=O)N4CCN(c5cc(Cl)ccc5C)CC4)nc(CC)n32)s1 3.78%, Cc1ccc(S(=O)(=O)N(CC(=O)Nc2ccc(Cl)cc2Cl)c2ccccc2C)cc1 -14.6%, C[C@@]12CCC(=O)C=C1CC[C@H]1C2[C@@H](O)C[C@]2(C)[C@@H]1CC[C@@]2(O)C(=O)COC(=O)C1CCCC1 (some centres undefined) -4.6%, O=C(NCCc1ccc(Cl)cc1)c1ccc2c(c1)N(Cc1ccc(F)cc1)C(=O)CS2 -20.3%, COCCCNC(=O)c1ccc(NC(=O)c2nsc3ccccc23)cc1 2.98%, Cc1ccc(OCC(=O)Nc2ccc(Cl)c(-c3nc4ccccc4[nH]3)c2)cc1C -9.61%, CCCC(=O)Nc1cc2nn(-c3ccccc3)nc2cc1C -25.6%, COc1ccc(OCc2ccc(-c3nc(C#N)c(N4CCN(c5ccccc5)CC4)o3)o2)cc1 -12.1%, O=S(=O)(c1ccc2nc(N3CCN(c4cccc(Cl)c4)CC3)ccc2c1)N1CCCCC1 -6.86%, OC[C@H]1O[C@@H](n2cnc3c(NC4CCCC4)ncnc32)[C@H](O)[C@H]1O -11.3% [at 60.7 µM], CCc1ccc(NC(=O)c2sc3nc4c(cc3c2N)CN(CC)CC4)cc1 -5.27%, CCCNc1ncnc2c1c(-c1ccccc1)cn2-c1ccc(OCC)cc1 -20.1%, Cc1c(CNC2CCCCC2)c(C(=O)O)c(C)n1Cc1cccc(Cl)c1 -11%, O=C(Nc1ccc(F)cc1F)c1cnn(-c2ccc(F)cc2)c1-n1cccc1 4.84%, CCOc1ccc(CCNC(=O)C2=C(C)C(=O)OC23CCC(C)CC3)cc1OCC (centres undefined) 7.79%, CCC(=O)N1CCc2cc(Br)cc(S(=O)(=O)CCC(=O)NCCc3ccc(OC)c(OC)c3)c21 5.01%, COc1ccc(Cl)cc1S(=O)(=O)N1CCC(c2ccncc2)CC1 -15.5%, COc1ccccc1NC(=O)c1oc2ccccc2c1NC(=O)COc1ccccc1OC -14.1%, CCOc1ccc(NC(=O)c2cn(C3CCCCC3)c(=O)c3c2c2ccccc2n3C)cc1 3.89%, Cc1ccc(NC(=O)Nc2sc3nc4n(c(=O)c3c2C)CCC(C)CC4)c(Cl)c1 (centres undefined) -5.4%, CCN(c1ccc(Cl)cc1)S(=O)(=O)c1nnc(NC(=O)c2ccco2)s1 -13.6%, COc1cccc(-c2nnc3n(CCc4ccccc4)c(=O)c4ccccc4n23)c1O -1.81%, CCOC(=O)c1ccc(NC(=O)Cn2c(=O)n(-c3ccc(C)cc3)c(=O)c3c2cnn3C)cc1 -10.8%, Cc1ccc(CN2C(=O)SC(Nc3ccccc3)C2=O)cc1 (centres undefined) 3.26%, O=c1cc(COc2cccc(C(F)(F)F)c2)nc2sc3c(n12)CCCC3 20.1%, CC(C)S(=O)(=O)c1oc(-c2ccc(F)cc2)nc1S(=O)(=O)c1ccc(F)cc1 -38.1%, COc1ccc(Cl)cc1-n1c(CCC(=O)O)ccc1-c1ccc(C)cc1 4.72%, CC1=C(C(=O)Nc2ccccc2Cl)C(c2cccs2)n2ncnc2N1 (centres undefined) -9.9%, COc1ccc(OC)c(NC(=O)/C=C/c2ccc(C)o2)c1 7.39%, COc1ccc(CNC(=O)CSCc2nc(-c3ccccc3F)oc2C)cc1 -11%, CC1CN(C(=O)N2CCC(C(=O)NCc3cccs3)CC2)c2ccccc2O1 (centres undefined) -8.54%, CCc1ccc(NC(=O)c2cc3c(=O)n(Cc4cccnc4)ccc3nc2C)cc1 -7.76%, CCc1cnc2c(c1SCC(=O)N1CCC(C)CC1)c(=O)n(C)c(=O)n2C 9.05%, O=C(O)c1ccc2c(c1)N(Cc1ccc(F)cc1)C(=O)c1ccccc1S2=O (centres undefined) -14.8%, Cc1cc(NS(=O)(=O)c2ccc3oc(=O)c4ncn(C)c4c3c2)ccc1Br 8.33%, CCc1ccccc1NC(=O)Cn1c(=O)n(CC2CCC(C(=O)NCCc3ccccc3)CC2)c(=O)c2ccccc21 (centres undefined) -9.17%, CCOc1ccccc1NC(=O)CCS(=O)(=O)c1cccc2nsnc12 -4.98%, COc1ccccc1-n1c(-c2ccc(C)cc2)cn2c3c(=O)n(C)c(=O)n(C)c3nc12 9.66%, Cc1ccc(-c2cn3c(n2)sc2cc(C(=O)NCc4cccs4)ccc23)c(C)c1 5.34%, Cc1nn(-c2ccc(N3CCCCC3)nn2)c(C)c1CCC(=O)NCc1ccc(F)cc1 -10.3%, CCOC(=O)c1cnc2c(C)cc(C)cc2c1Nc1ccc(N2CCOCC2)cc1 -14.4%, COc1ccc(S(=O)(=O)NCc2cccn2Cc2cccc(C)c2)cc1 -13.3%, Cc1cc(C)c(-c2n[nH]c3c2C(c2ccccc2F)N(CCO)C3=O)c(O)c1 (centres undefined) -12.1%, COc1ccc(S(=O)(=O)NCC(c2ccc(N(C)C)cc2)N2CCCC2)cc1 (centres undefined) -12.1%, CC(C)Oc1ccc(CNC(=O)C2CCN(c3nc4ccccc4n(C)c3=O)CC2)cc1 -2.14%, C#CC(C)(CC)NC(=O)Cn1nnc(-c2ccc(OCc3c(F)cccc3Cl)cc2)n1 (centres undefined) -21%, CCN(CCCNC(=O)c1cc2c(=O)n(CC)c3ccccc3c2s1)Cc1ccccc1 -11.1%
